In the supplement of paper PMC10849652 one finds log2 fold change data, which are given here for nine targets.

Of roughly 8,800 targets only a part is listed; those with a hit were picked by preference. About 0.5% of all pairs of compound and target were hits. Values without a mark were called inactive.

Holding throughout (experiment): log2 fold change, soluble protein after heating vs DMSO (PISA); higher = thermal stabilisation; K562 lysate, 10 uM; active = over 0.2 and 3.5 SD of the protein, either way, in both replicates (recomputed)
Compound in one test: Cc1cn(-c2cc(NC(=O)c3ccc(C)c(Nc4nccc(-c5cccnc5)n4)c3)cc(C(F)(F)F)c2)cn1 [nilotinib]
Summed up:
(§1)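 Thermal stability, expressed as log-two fold change relative to solvent controls, is given from duplicates. Crude K562 extract in PBS pH 7.4 with 1 mM MgCl2, at 1 mg/mL protein, was treated with 10 μM compound for 30 min and heated in aliquots for 3 min across 48°C-58°C. After pooling, adjustment to 0.5% NP-40 at 4°C and centrifugation at 21,000xg for 90 min, supernatant protein was measured by TMTpro 16plex LC-MS/MS with channel sums equalised.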

Compound in test [1]: Cc1nc(Nc2n[nH]c3c2CN(C(=O)N[C@H](CN(C)C)c2ccccc2)C3(C)C)c2sccc2n1
Summed up: as §1

Compound in a further test: Cc1nc(Nc2ncc(C(=O)Nc3c(C)cccc3Cl)s2)cc(N2CCN(CCO)CC2)n1 [dasatinib]
Summed up: as §1

Compound in test [2]: Cc1ncc(-c2ccnc(Nc3ccc(S(C)(=O)=O)cc3)n2)n1C(C)C
Summed up:
as §1

Compound in test [3]: Cn1cc(-c2ccc3c(c2)CCN3C(=O)Cc2cccc(C(F)(F)F)c2)c2c(N)ncnc21
Summed up:
as §1

Compound in the next test: Cn1cc(CNCC2CCN(c3ncc(C(=O)NO)cn3)CC2)c2ccccc21 [quisinostat]
In outline:
as §1

Compound in another test: Cn1cncc1[C@@](N)(c1ccc(Cl)cc1)c1ccc2c(c1)c(-c1cccc(Cl)c1)cc(=O)n2C [tipifarnib]
In outline:
as §1

Compound in test [4]: NC(=O)Nc1cc(-c2cccc(F)c2)sc1C(=O)N[C@H]1CCCNC1
In outline: as §1

Compound in test [5]: NC(=O)c1cnc(N[C@@H]2CCCC[C@@H]2N)nc1Nc1cccc(-n2nccn2)c1
Summed up:
as §1

Compound in test [6]: NC1(c2ccc(-c3nc4ccn5c(=O)[nH]nc5c4cc3-c3ccccc3)cc2)CCC1
Summed up: as §1

Compound in test [7]: NCC(=O)Nc1ccc(-n2nc(C(F)(F)F)cc2-c2ccc3c(ccc4ccccc43)c2)cc1
In outline: as §1

Compound in another test: O=C(CCCCCCC(=O)Nc1ccccc1)NO [vorinostat]
Summed up: as §1

Compound in a further test: O=C(O)c1ccc2c(c1)nc(Nc1cccc(Cl)c1)c1ccncc12 [silmitasertib]
In outline: as §1

Compound in test [8]: O=C1NC(=O)C(c2cnc3ccccn23)=C1c1cn2c3c(cc(F)cc13)CN(C(=O)N1CCCCC1)CC2
In outline:
as §1

Compound in another test: c1cn2cc(-c3ccc4cn[nH]c4c3)nc(Nc3ccc(N4CCOCC4)cc3)c2n1 [entospletinib]
In outline: as §1

Chain of UniProt P54132 (P54132 whole entry, looked up): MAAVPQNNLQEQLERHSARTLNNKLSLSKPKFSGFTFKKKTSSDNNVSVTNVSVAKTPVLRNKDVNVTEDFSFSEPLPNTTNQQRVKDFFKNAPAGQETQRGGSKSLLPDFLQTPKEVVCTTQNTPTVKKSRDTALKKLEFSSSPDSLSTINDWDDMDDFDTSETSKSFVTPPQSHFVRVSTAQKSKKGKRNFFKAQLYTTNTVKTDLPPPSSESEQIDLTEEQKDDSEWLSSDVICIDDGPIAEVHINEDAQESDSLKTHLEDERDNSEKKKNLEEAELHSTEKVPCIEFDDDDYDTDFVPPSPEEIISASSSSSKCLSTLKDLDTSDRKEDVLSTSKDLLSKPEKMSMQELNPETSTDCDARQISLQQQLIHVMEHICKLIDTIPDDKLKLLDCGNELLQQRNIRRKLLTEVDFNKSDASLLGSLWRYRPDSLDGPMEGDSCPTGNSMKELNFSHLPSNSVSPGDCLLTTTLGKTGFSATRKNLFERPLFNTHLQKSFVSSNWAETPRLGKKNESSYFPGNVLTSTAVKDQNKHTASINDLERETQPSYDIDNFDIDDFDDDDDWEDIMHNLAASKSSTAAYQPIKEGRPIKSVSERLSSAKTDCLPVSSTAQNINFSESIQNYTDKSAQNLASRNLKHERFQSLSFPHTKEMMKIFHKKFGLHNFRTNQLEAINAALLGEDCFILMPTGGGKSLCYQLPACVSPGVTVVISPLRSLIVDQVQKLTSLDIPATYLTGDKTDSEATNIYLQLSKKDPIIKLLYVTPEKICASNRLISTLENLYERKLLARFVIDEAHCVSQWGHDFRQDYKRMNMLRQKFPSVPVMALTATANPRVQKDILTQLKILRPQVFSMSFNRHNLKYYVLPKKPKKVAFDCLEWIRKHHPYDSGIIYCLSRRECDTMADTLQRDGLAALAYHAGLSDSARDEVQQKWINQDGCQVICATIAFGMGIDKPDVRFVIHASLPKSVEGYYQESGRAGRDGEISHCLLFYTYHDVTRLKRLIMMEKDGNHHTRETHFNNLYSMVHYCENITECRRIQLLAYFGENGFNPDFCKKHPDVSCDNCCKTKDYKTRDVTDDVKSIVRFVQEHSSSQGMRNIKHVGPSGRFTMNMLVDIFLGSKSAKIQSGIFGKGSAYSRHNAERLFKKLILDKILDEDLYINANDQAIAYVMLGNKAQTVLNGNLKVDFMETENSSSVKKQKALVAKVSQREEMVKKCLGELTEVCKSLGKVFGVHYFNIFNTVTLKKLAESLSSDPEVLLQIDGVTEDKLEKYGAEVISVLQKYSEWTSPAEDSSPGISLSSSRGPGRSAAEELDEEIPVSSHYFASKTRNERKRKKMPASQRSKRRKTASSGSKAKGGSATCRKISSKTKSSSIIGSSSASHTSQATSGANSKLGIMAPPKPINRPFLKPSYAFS
Chain of UniProt Q13042 (Q13042 whole entry, looked up): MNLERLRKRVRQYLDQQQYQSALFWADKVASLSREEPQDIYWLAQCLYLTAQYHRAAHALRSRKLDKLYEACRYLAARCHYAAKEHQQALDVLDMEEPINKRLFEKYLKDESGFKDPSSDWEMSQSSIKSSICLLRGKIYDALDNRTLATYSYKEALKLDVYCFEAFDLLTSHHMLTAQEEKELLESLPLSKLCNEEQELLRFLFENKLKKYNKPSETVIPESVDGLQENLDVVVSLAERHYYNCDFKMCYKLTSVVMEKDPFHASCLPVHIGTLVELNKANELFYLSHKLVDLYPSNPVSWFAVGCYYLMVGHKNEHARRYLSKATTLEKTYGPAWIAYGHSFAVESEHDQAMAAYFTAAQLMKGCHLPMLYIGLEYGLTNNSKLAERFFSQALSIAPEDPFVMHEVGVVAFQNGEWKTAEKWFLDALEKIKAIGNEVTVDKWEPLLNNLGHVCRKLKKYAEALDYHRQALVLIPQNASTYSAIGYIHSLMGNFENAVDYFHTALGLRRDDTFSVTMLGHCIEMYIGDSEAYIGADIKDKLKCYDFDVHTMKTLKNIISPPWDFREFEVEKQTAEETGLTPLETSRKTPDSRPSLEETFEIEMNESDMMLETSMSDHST
Chain of UniProt Q13111 (Q13111 whole entry, looked up): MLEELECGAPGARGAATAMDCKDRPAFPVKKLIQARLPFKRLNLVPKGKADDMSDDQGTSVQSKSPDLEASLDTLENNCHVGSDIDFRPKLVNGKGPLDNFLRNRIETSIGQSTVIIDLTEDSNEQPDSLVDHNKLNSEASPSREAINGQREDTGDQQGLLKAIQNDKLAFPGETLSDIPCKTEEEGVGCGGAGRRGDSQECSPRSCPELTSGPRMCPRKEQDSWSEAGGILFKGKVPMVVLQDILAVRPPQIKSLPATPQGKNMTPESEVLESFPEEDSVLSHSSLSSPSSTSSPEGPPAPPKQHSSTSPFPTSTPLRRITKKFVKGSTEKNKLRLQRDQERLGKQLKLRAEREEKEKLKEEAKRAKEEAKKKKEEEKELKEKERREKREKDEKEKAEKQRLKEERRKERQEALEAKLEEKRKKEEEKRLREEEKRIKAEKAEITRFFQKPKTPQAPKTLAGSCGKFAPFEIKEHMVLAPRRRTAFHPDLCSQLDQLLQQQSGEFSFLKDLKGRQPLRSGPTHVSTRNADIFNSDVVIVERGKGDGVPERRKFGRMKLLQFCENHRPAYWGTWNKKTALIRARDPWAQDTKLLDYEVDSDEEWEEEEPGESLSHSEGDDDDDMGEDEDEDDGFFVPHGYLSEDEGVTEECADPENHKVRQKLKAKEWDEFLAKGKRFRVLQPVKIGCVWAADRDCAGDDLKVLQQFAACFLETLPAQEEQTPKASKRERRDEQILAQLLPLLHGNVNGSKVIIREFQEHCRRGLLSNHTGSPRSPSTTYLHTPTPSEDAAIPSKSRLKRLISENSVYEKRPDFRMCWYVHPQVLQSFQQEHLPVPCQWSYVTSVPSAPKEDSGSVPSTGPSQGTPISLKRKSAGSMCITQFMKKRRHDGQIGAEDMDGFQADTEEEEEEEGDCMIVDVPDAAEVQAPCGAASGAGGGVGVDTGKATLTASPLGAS
Chain of UniProt Q8IWY9 (Q8IWY9 whole entry, looked up): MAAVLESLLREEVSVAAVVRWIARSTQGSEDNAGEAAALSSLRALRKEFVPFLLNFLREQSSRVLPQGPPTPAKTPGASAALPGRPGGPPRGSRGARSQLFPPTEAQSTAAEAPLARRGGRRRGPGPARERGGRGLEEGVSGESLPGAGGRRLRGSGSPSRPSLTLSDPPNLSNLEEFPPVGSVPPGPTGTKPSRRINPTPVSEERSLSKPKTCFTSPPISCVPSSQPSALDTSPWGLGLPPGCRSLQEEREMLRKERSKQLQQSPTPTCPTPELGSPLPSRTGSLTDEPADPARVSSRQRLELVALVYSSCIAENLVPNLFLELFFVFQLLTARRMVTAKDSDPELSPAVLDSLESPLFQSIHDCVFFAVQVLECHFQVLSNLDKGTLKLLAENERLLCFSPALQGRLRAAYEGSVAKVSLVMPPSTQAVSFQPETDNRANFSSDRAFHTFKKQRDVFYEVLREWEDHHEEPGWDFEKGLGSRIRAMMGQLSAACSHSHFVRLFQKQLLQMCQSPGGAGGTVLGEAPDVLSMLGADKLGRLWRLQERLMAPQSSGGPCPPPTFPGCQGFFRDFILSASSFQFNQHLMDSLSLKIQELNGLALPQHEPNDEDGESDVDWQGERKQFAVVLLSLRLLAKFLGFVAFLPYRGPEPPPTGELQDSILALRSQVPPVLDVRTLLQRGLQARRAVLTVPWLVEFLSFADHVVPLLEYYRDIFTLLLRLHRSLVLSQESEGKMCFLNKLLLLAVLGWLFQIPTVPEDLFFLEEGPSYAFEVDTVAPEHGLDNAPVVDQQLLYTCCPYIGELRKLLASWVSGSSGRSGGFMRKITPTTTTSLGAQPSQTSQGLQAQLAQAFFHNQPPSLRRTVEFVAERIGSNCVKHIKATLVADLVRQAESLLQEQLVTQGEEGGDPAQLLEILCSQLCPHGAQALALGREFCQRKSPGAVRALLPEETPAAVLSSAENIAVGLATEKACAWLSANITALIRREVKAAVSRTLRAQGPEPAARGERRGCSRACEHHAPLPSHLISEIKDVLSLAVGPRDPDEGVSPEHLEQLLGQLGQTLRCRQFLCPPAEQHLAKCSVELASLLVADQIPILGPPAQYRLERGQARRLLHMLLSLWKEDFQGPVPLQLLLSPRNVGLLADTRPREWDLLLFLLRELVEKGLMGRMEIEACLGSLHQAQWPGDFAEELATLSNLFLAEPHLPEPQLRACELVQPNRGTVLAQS
Chain of UniProt P24863 (P24863 whole entry, looked up): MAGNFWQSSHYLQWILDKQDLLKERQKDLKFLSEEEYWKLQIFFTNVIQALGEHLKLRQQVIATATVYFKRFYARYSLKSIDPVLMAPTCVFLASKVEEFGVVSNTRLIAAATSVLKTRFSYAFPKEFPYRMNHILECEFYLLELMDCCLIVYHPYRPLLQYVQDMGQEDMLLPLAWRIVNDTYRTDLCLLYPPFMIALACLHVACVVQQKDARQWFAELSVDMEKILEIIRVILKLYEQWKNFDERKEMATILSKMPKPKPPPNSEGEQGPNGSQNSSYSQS
Chain of UniProt Q13555 (Q13555 whole entry, looked up): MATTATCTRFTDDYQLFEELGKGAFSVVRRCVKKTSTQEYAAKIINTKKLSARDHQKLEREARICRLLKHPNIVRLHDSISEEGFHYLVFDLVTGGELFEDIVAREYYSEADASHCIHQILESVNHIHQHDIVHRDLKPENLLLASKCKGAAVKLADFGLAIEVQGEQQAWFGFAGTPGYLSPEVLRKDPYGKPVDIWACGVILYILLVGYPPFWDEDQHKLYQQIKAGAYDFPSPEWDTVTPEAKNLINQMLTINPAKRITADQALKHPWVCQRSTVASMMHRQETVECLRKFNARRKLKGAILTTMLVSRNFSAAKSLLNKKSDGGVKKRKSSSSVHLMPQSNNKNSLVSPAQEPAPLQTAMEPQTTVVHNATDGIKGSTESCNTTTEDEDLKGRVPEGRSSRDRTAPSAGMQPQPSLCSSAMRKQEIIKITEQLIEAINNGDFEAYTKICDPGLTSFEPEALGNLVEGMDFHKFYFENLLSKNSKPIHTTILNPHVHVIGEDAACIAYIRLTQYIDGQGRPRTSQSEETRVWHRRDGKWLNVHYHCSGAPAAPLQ

For the target CDC16 (UniProt Q13042), the log2 fold change is -0.013 with nilotinib; 0.023 in test [1]; -0.012 in the test with dasatinib; -0.027 in test [2]; 0.019 in [3]; 0.01 with quisinostat. For the same target, the log2 fold change is 0.017 in the test with tipifarnib; 0.024 in [4]; -0.019 in test [5]; -0.014 in [6]; -0.068 in test [7]; -0.265 (active) with vorinostat. The log2 fold change in the test with silmitasertib was 0.023; in test [8] it was -0.006; with entospletinib, -0.015.

For the target CCNC (UniProt P24863), the log2 fold change was 0.013 with nilotinib; 0.035 in test [1]; 0.04 in the test with dasatinib; 0.202 in test [2]; -0.017 in test [3]; 0 with quisinostat. For the same target, the log2 fold change with tipifarnib was -0.049; in test [4], 0.048; in test [5], -0.007; in test [6], -0.029; in [7] it was 0.159; in the test with vorinostat, -0.001. The log2 fold change with silmitasertib was 0.338; in test [8] it was -0.092; in the test with entospletinib, 0.029.

Consider CENPQ (UniProt Q7L2Z9), for which the log2 fold change is -0.025 with nilotinib; 0.044 in test [1]; 0 with dasatinib; -0.036 in test [2]; -0.015 in [3]; 0.07 with quisinostat. Further, the log2 fold change in the test with tipifarnib is -0.076; in [4] it was 0.047; in test [5] it was 0.164; in [6] it was -0.107; in test [7], -0.016; with vorinostat, 0.061. In addition, the figures for the log2 fold change (with silmitasertib; in test [8]; with entospletinib) were -0.014, 0.028 and 0.047, respectively.

With CEP120 (UniProt Q8N960), the log2 fold change with nilotinib is 0.524 (active); in test [1], -0.186; in the test with dasatinib, 0; in test [2] it was -0.251; in test [3], -0.001; with quisinostat, -0.067. In addition, the log2 fold change in the test with tipifarnib is 0.16; in test [4], 0.013; in [5], 0.024; in test [6], -0.151; in [7], 0.261; in the test with vorinostat it was 0.042. Also, the log2 fold change in the test with silmitasertib is -0.075; in test [8], 0.135; with entospletinib, -0.13.

On to CCDC32 isoform 2 (UniProt Q9BV29), for which the log2 fold change with nilotinib is -0.009; in test [1], 0.024; in the test with dasatinib it was 0.021; in test [2], 0.105; in [3], -0.001; in the test with quisinostat, -0.05. Further, the log2 fold change was 0.076 in the test with tipifarnib; -0.028 in test [4]; -0.05 in test [5]; -0.03 in test [6]; 0.005 in test [7]; 0.058 in the test with vorinostat. Besides, the log2 fold change was -0.044 with silmitasertib, 0.009 in test [8] and -0.042 in the test with entospletinib.

As for BLM (UniProt P54132), the log2 fold change with nilotinib was -0.002; in test [1], 0.014; in the test with dasatinib it was -0.013; in [2], 0; in test [3], 0.048; with quisinostat it was 0.109. The log2 fold change is 0.041 with tipifarnib; -0.013 in test [4]; -0.025 in test [5]; 0.018 in [6]; 0.03 in [7]; -0.056 with vorinostat. For the same target, the values for the log2 fold change (with silmitasertib; in test [8]; with entospletinib) were 0.044, 0.003 and -0.002, respectively.

As for CAMK2G isoform 8 (UniProt Q13555), the log2 fold change with nilotinib is -0.007; in [1], 0.518 (active); in the test with dasatinib it was -0.034; in test [2], 0.039; in test [3], -0.062; with quisinostat it was -0.125. Further, the log2 fold change is -0.005 in the test with tipifarnib; 0.219 in [4]; 0.019 in test [5]; -0.125 in test [6]; -0.044 in test [7]; -0.208 with vorinostat. In addition, the log2 fold change in the test with silmitasertib was 0.087; in test [8], 0.084; in the test with entospletinib, 0.004.

Consider CDAN1 (UniProt Q8IWY9), for which the log2 fold change is -0.029 with nilotinib; 0.022 in [1]; -0.055 in the test with dasatinib; -0.014 in [2]; -0.037 in test [3]; -0.09 with quisinostat. Also, the log2 fold change in the test with tipifarnib is -0.026; in [4] it was 0.066; in [5], 0.017; in test [6], -0.032; in test [7] it was 0.019; with vorinostat, -0.326 (active). The figures for the log2 fold change (with silmitasertib; in test [8]; with entospletinib) were 0.05, 0.056 and -0.006, respectively.

For CHAF1A (UniProt Q13111), the log2 fold change is -0.027 with nilotinib; 0.032 in test [1]; -0.068 with dasatinib; 0.008 in [2]; -0.032 in test [3]; -0.053 with quisinostat. Also, the log2 fold change is 0.019 with tipifarnib; -0.001 in [4]; -0.031 in test [5]; 0.036 in test [6]; 0.004 in test [7]; -0.402 (active) in the test with vorinostat. Further, the log2 fold change with silmitasertib was -0.004; in test [8] it was 0.004; with entospletinib, -0.082.
